Results from PubChem BioAssay AID485341 (National Center for Advancing Translational Sciences (NCATS), 2010).
Hit rate of the full screen: of about 330,000 compounds, about 1,700 (0.52%) were called active. The call rests on the fitted dose curve; in most records, active means well fitted inhibition curve with a large enough effect; inconclusive means small, poorly fitted or top-dose-only effect; inactive means no such curve, though single readings can be large or run the other way. The list comes from a sample in which actives are over-represented; it also holds similar structures and randomly drawn compounds.
Further: nearly all actives have a fitted effect of over 20% in size.
Potency means the concentration at half of the fitted maximal effect.

The compounds below were run against Beta-lactamase (Escherichia coli (strain K12)) (UniProt P00811) (assay: qHTS Inhibitors of AmpC Beta-Lactamase (assay without detergent)). Settings: AmpC nitrocefin hydrolysis, absorbance 480 nm, 0.0001% Triton; series mostly up to 57.1 µM; activity change, negative = inhibition: at the top concentration.
Sequence of Beta-lactamase (Escherichia coli (strain K12)) (P00811 whole entry, looked up): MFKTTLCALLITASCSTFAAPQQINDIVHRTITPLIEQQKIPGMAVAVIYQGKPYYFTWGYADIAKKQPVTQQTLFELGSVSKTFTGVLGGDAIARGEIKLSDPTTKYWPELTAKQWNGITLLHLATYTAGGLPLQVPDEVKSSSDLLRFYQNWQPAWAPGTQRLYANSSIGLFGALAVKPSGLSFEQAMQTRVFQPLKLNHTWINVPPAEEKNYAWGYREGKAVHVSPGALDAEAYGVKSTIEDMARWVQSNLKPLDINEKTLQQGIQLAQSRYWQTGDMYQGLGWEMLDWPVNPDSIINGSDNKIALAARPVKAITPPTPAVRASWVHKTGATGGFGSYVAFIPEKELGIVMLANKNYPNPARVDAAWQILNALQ
Method: NIH Molecular Libraries Probe Production Network [MLPCN] NIH Chemical Genomics Center [NCGC] Assay Provider: Professor Brian Shoichet, UCSF Assay Overview: This aggregation profiling approach exploits the sensitivity of aggregate formation to detergent. Inhibition of b-lactamase is measured in the presence and absence of 0.01% Triton X-100. This particular assay had the prescence of 0.01% Triton X-100. See Pubchem assay "Promiscuous and Specific Inhibitors of AmpC Beta-Lactamase (assay without detergent)" for related screen. Compounds that inhibit only in the absence of detergent are considered likely promiscuous aggregators. A screen of 1,030 compounds was performed in Brian Shoichet's lab in 96-well format. AmpC activity was measured by following the absorbance at 480 nm. Nitrocefin is a chromogenic substrate: while nitrocefin is yellow (lmax 390 nm), the product of its hydrolysis is red (lmax 486 nm, 17,000 M-1). AmpC beta lactamase was provided by Shoichet Lab, UCSF.
Buffer: 20 mM phosphate buffer, pH 7.0 Triton X-100: No Detergent screen: 0.0001%, Detergent screen: 0.01%. Reagents/Controls: Buffer in columns 3 and 4 as negative control (no enzyme). 5.3 nM AmpC in columns 1, 2, 5-48. Titration of UCSF compound 9 control (from 10 mM, then 1:2) pin-transferred to column 2. Column 1 is neutral (100% activity). Assay Steps: Six uL of reagents were dispensed to 1536-well Greiner black clear bottom plates. Compounds and controls (23 nL) were transferred via Kalypsys PinTool. The plates were incubated for 15 min at room temperature, and then 2 uL of 800 uM solution of nitrocefin was added to start the reaction. The plates were immediately transferred to and read every 20 seconds for 4 min on ViewLux (Perkin-Elmer) High-throughput CCD imager using 480 nm absorbance protocol. During dispense, reagent bottles were kept submerged into 4 deg C water bath. Keywords: NIH Roadmap, MLSCN, MLI, MLSMR, qHTS, NCGC, AmpC Beta-Lactamase, Aggregation
With `CCOC(=O)c1cccc(NC(=O)CN(c2ccc(C)cc2)S(=O)(=O)c2c(C)noc2C)c1` the “activity change, negative = inhibition” value was -8.36% (inactive).
For `CC(=NCc1ccco1)c1c(C(F)(F)F)[nH]n(-c2nc3ccccc3s2)c1=O`, the “activity change, negative = inhibition” value was -14.9% (inactive).
In the case of `O=C(CCN1C(=O)C2C3CCC(C3)C2C1=O)Nc1ccc(Cl)cc1Cl` (stereo unspecified), the “activity change, negative = inhibition” value is reported as 15.2% (inactive).
`Cn1c2c(c(=O)n(C)c1=O)CN(Cc1ccco1)CN2` was tested, and the “activity change, negative = inhibition” value was -21.2% (inactive).
`Clc1ccc(Cl)c(Oc2ccc(Oc3nc(Cl)ccc3Cl)cc2)n1` was tested, and the “activity change, negative = inhibition” value was -11% (inactive).
In the case of `COC(=O)C1(C)NC(c2ccc(F)cc2)C2C(=O)N(c3ccccc3)C(=O)C21` (stereo unspecified), the “activity change, negative = inhibition” value is reported as -7.33% (inactive).
In the case of `COc1ccc(N2CCN(C(=O)CNC(=O)c3ccc(Br)o3)CC2)cc1`, the “activity change, negative = inhibition” value is reported as -0.595% (inactive).
With `CC1(c2ccccc2Cl)NC(=O)N(CC(=O)NC(=O)NCc2ccco2)C1=O` (stereo unspecified) the “activity change, negative = inhibition” value was -8.19% (inactive).
`COc1cccc(NC(=S)N(CCc2c(C)[nH]c3ccccc23)Cc2ccco2)c1` was tested, and the “activity change, negative = inhibition” value was -26.2% (inactive).
For `COCCN(CCOC)S(=O)(=O)c1ccc(C(=O)Nc2nc3c(s2)CCc2ccccc2-3)cc1`, the “activity change, negative = inhibition” value was 11.3% (inactive).
`COc1ccc(NC(=O)CSc2nc(C)cs2)cc1` was tested, and the “activity change, negative = inhibition” value was -12.6% (inactive).
With `Cc1nnc(SCC2=C(C(=O)O)N3C(=O)C(NC(=O)Cn4nc(C)c(Cl)c4C)C3SC2)s1` (stereo unspecified) the “activity change, negative = inhibition” value was 1.18% (inactive).
With `O=C(COC(=O)c1ccc(Oc2ccccc2)cc1)Nc1nnc(-c2ccccc2)o1` the Potency was 12.6 µM (active).
With `COCCN(CCOC)S(=O)(=O)c1ccc(/C(O)=C(\C#N)c2nc3ccccc3[nH]2)cc1` the “activity change, negative = inhibition” value was -29.2% (inactive).
For `COc1ccc(CNC(=O)CN2C(=O)NC3(CCCc4sccc43)C2=O)cc1` (stereo unspecified), the “activity change, negative = inhibition” value was -9.03% (inactive).
`CC(C)c1nc2sc3c(c2c(=O)n1N)CC(C)(C)OC3` was tested, and the “activity change, negative = inhibition” value was -2.5% (inactive).
`O=C(c1cc2cc(Br)cc(Br)c2oc1=O)N1CCOCC1` was tested, and the “activity change, negative = inhibition” value was -18.2% (inactive).
With `COc1ccccc1C(=O)COC(=O)COc1ccc(C#N)cc1` the “activity change, negative = inhibition” value was -21.5% (inactive).
With `CCN(CC)S(=O)(=O)c1ccc(CNC(=O)CN2C(=O)NC3(CCc4ccccc43)C2=O)cc1` (stereo unspecified) the “activity change, negative = inhibition” value was 1.91% (inactive).
`CN(C)Cc1c(O)ccc2c(=O)c(-c3ccccc3Cl)coc12` was tested, and the “activity change, negative = inhibition” value was -14.4% (inactive).
With `Cc1ccc(N=Cc2c(O)cc(C)oc2=O)c(C)c1` the “activity change, negative = inhibition” value was -18.8% (inactive).
In the case of `Cc1ccc(N2C(=O)C3N=NN(CC(=O)N4N=C(c5cccc6ccccc56)CC4c4ccccc4)C3C2=O)cc1` (stereo unspecified), the “activity change, negative = inhibition” value is reported as -30.7% (inactive).
In the case of `CCN(CC)C(=O)C1CCC(C)(C(=O)O)C1(C)C` (stereo unspecified), the “activity change, negative = inhibition” value is reported as -16.7% (inactive).
With `O=S(=O)(c1ccc(SCc2ccccc2)nc1)N1CCCCCC1` the “activity change, negative = inhibition” value was -28.9% (inactive).
`Cc1ccc(-c2csc3nnc(SCC(=O)NCc4ccco4)n23)cc1` was tested, and the Potency was 0.316 µM (active).
In the case of `NS(=O)(=O)c1ccc(CNC(=O)c2cccc(S(=O)(=O)N3CCc4ccccc43)c2)cc1`, the Potency is reported as 14.1 µM (active).
In the case of `Cc1ccc(C(=O)NNC(=O)c2cc3cc4ccccc4nc3s2)cc1`, the Potency is reported as 22.4 µM (active).
In the case of `CSc1ccc(S(=O)(=O)Nc2cccc(F)c2)cc1`, the Potency is reported as 0.251 µM (active).
`Cc1nc(Cl)c2oc3ccccc3c2n1` was tested, and the Potency was 0.158 µM (active).
`CC(C)CCN1NC2(CCC(C)CC2)NC1=S` (stereo unspecified) was tested, and the “activity change, negative = inhibition” value was -6.11% (inactive).
With `O=[N+]([O-])c1ccc(N2CCN(S(=O)(=O)c3ccccc3)CC2)cc1N1CCc2ccccc2C1` the “activity change, negative = inhibition” value was -9.35% (inactive).
With `CCn1c2ccccc2c2cc(NC(=O)Nc3ccc([N+](=O)[O-])cc3C)ccc21` the “activity change, negative = inhibition” value was -19.7% (inactive).
With `Cc1ccc(NC(=O)c2cccc(S(=O)(=O)N3CCCc4ccccc43)c2)nc1` the “activity change, negative = inhibition” value was -11.9% (inactive).
`C/C(=N\Nc1ncc(Cl)cc1Cl)c1ccc(S(=O)(=O)NCc2ccco2)cc1` was tested, and the Potency was 31.6 µM (active).
For `Cn1c(O)c(C=Nc2ccc3c(c2)CCC3)c(=O)n(C)c1=O`, the “activity change, negative = inhibition” value was -16.7% (inactive).
For `Cc1ccccc1C(=O)Nc1ccccc1NC(=O)c1ccccc1C`, the “activity change, negative = inhibition” value was -28.1% (inactive).
With `Nc1cc(N2CCCCCC2)c2nonc2c1[N+](=O)[O-]` the “activity change, negative = inhibition” value was -9.46% (inactive).
`Cc1ccc(CNC(=O)CCNS(=O)(=O)c2cccc3nonc23)cc1` was tested, and the “activity change, negative = inhibition” value was -10.5% (inactive).
With `COc1ccc2[nH]c(C)c(CCN(Cc3cccs3)C(=S)Nc3ccccc3OC)c2c1` the Potency was 0.501 µM (active).
In the case of `COc1ccc(-n2c(SCC(=O)NCc3cccs3)nnc2-c2ccoc2C)cc1`, the “activity change, negative = inhibition” value is reported as -16.2% (inactive).
In the case of `Cc1nn(C)c(Cl)c1CN1CCC(Oc2ccc(C(=O)N3CCCC3)cc2)CC1`, the “activity change, negative = inhibition” value is reported as 35.1% (inactive).
For `O=C(Cc1ccccc1)NCC1OCCc2ccccc21` (stereo unspecified), the “activity change, negative = inhibition” value was -17.1% (inactive).
With `O=C(OCC1O[C@@H](OC(=O)c2cc(O)c(O)c(O)c2)[C@@H](OC(=O)c2cc(O)c(O)c(O)c2)[C@@H](OC(=O)c2cc(O)c(O)c(O)c2)[C@@H]1OC(=O)c1cc(O)c(O)c(O)c1)c1cc(O)c(O)c(O)c1` (stereo partly specified) the Potency was 1 µM (active).
For `O=C(NCc1ccc(Cl)cc1)C1CCN(S(=O)(=O)c2cccs2)CC1`, the “activity change, negative = inhibition” value was -18.9% (inactive).
For `Nc1cc(C(F)(F)F)ccc1N1CCOCC1`, the “activity change, negative = inhibition” value was -6.49% (inactive).
`CCCc1nc(SCC(=O)N2CCCC2)c2c(=O)n(C)c(=O)n(C)c2n1` was tested, and the “activity change, negative = inhibition” value was 49.1% (inactive).
In the case of `O=C(CSC(=S)N1CCOCC1)c1ccccc1`, the “activity change, negative = inhibition” value is reported as -17% (inactive).
With `COc1ccccc1C(=O)Nc1ccc(C)c(S(=O)(=O)N2CCCCC2)c1` the “activity change, negative = inhibition” value was -3.57% (inactive).
For `O=C(c1cccnc1)N(c1cc2sc(=O)oc2c2ccccc12)S(=O)(=O)c1ccccc1`, the “activity change, negative = inhibition” value was -28.4% (inactive).
In the case of `Nn1c(SCC(=O)NC(=O)NC2CCCC2)nnc1-c1ccccc1F`, the “activity change, negative = inhibition” value is reported as -17.2% (inactive).
`COc1ccc(NC(=O)c2sccc2SCC#N)cc1` was tested, and the Potency was 4.47 µM (active).
`CC[N+]1(CC)CC2=Cc3ccccc3CC2C1` (stereo unspecified) was tested, and the “activity change, negative = inhibition” value was -10.4% (inactive).
For `CC(C)CC(=O)N1CCN(Cc2cccc(Cl)c2)CC1`, the “activity change, negative = inhibition” value was -1.38% (inactive).
For `O=C1Cc2cc(S(=O)(=O)Nc3cccc(F)c3)ccc2N1`, the “activity change, negative = inhibition” value was -41.8% (inactive).
`COCCNC(=O)Cn1cc2c(n1)CCCCC2` was tested, and the “activity change, negative = inhibition” value was 0.855% (inactive).
For `OCCNCCOc1ccc(Cl)c(Cl)c1`, the “activity change, negative = inhibition” value was -15.5% (inactive).
In the case of `CC(C)CCN1C(=O)c2ccc(C(=O)Nc3cccc(S(N)(=O)=O)c3)cc2C1=O`, the “activity change, negative = inhibition” value is reported as -39.5% (inactive).
With `Cn1c(=O)c2c(nc(NCCNC(=O)c3ccco3)n2Cc2ccccc2F)n(C)c1=O` the “activity change, negative = inhibition” value was -7.23% (inactive).
`COc1ccc(NC(=O)c2ccc(C#CC(C)(C)O)cc2)cc1` was tested, and the “activity change, negative = inhibition” value was 4.78% (inactive).
`CC(=O)C1C(c2cccc(Oc3ccccc3)c2)NC(=O)NC1(O)C(F)(F)F` (stereo unspecified) was tested, and the “activity change, negative = inhibition” value was 6.25% (inactive).
In the case of `CN(c1ccccn1)c1ncnc2[nH]ncc12`, the “activity change, negative = inhibition” value is reported as 3.64% (inactive).
`CCOC(=O)N1CCN(C(=O)CSc2nnc(-c3c[nH]c4ccccc34)n2CCOC)CC1` was tested, and the “activity change, negative = inhibition” value was 4.38% (inactive).
`CCn1c(SCC(=O)Nc2ccc(OC)c(OC)c2)nnc1-c1c[nH]c2ccccc12` was tested, and the Potency was 0.631 µM (active).
`COc1ccccc1N(CC(=O)Nc1ccc(C(F)(F)F)cc1)S(C)(=O)=O` was tested, and the “activity change, negative = inhibition” value was 41.8% (inactive).
`Cc1ccccc1C(=O)O` was tested, and the “activity change, negative = inhibition” value was -15.1% (inactive).
With `CC(=O)C1C(c2ccc(Cl)cc2)NC(=O)NC1(O)C(F)(F)F` (stereo unspecified) the Potency was 44.7 µM (active).
